Assay results reported in the supplement of paper PMC6522484.
± gives the standard deviation of the averaged measurements.

Experiments:
DLD1 [1] = test: cell viability (CellTiter-Glo) relative to plate median (fraction of plate median); higher = more viable cells; details: 5 µM; treatment time 24 h; reporter: 7TFP
Method in brief: (§1)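 Library compounds, at a final 5 µM, stayed on reporter cells for 24 h. The cells were colorectal cancer lines stably transduced with lentiviral TCF/Wnt firefly luciferase reporters, seeded in 384-well plates 24 h before dosing. Firefly luciferase or CellTiterGlo luminescence from parallel plates was normalised to the plate median in webcellHTS2 (additive, no log transformation), and two independent replicates were averaged.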

HCT116 = test: as above; details: 5 µM; treatment time 24 h; reporter: TCF4/Wnt
Method in brief: as §1

SW480 [2] = test: as above; details: 5 µM; treatment time 24 h; reporter: 7TFP
Method in brief: as §1

DLD1 [3] = test: TCF/Wnt firefly luciferase reporter signal relative to plate median (fraction of plate median); higher = higher Wnt reporter signal; details: 5 µM; treatment time 24 h; reporter: 7TFP
Method in brief: as §1

SW480 [4] = test: as above; details: 5 µM; treatment time 24 h; reporter: 7TFP
Method in brief: as §1

Q: `O=P1(NCCCl)OCCCN1CCCl` (stereo not given) was tested. Which cell viability (DLD1 [1]) did it give?
A: Its cell viability is 1.03 ± 0.079.

Q: And the cell viability (HCT116)?
A: The cell viability was 0.996 ± 0.021.

Q: And the cell viability (SW480 [2])?
A: Its cell viability is 0.973 ± 0.053.

Q: What about the “TCF/Wnt firefly luciferase reporter signal” value (DLD1 [3]) of the same compound?
A: Its value is 0.999 ± 0.28.

Q: And the “TCF/Wnt firefly luciferase reporter signal” value (SW480 [4])?
A: The value was 0.97 ± 0.086.

Q: Which results are given for `C=C(C)[C@H]1CN[C@H](C(=O)O)[C@H]1CC(=O)O`?
A: cell viability (DLD1 [1]): 0.986 ± 0.035; cell viability (HCT116): 1.01 ± 0.099; cell viability (SW480 [2]): 0.97 ± 0.0042; TCF/Wnt firefly luciferase reporter signal (DLD1 [3]): 0.923 ± 0.11; TCF/Wnt firefly luciferase reporter signal (SW480 [4]): 0.947 ± 0.047

Q: For `COc1ccc(OC)c(C(O)C(C)N)c1` (stereo not given), which cell viability (DLD1 [1]) is on record?
A: Its cell viability is 0.976 ± 0.1.

Q: What about the cell viability (HCT116) of the same compound?
A: The cell viability was 0.974 ± 0.037.

Q: What about the cell viability (SW480 [2]) of the same compound?
A: The cell viability was 0.926 ± 0.029.

Q: What about the “TCF/Wnt firefly luciferase reporter signal” value (DLD1 [3]) of the same compound?
A: Its value is 0.976 ± 0.031.

Q: What about the “TCF/Wnt firefly luciferase reporter signal” value (SW480 [4]) of the same compound?
A: The value was 1.13 ± 0.11.

Q: How did the cell viability (DLD1 [1]) turn out when `COC1=C[C@@H]2[C@@H]3Cc4ccc(OC)c(O)c4[C@]2(CCN3C)CC1=O` was run?
A: The cell viability was 0.973 ± 0.0085.

Q: What about the cell viability (HCT116) of the same compound?
A: The cell viability was 0.925 ± 0.017.

Q: And the cell viability (SW480 [2])?
A: The cell viability was 0.987 ± 0.033.

Q: And the “TCF/Wnt firefly luciferase reporter signal” value (DLD1 [3])?
A: The value was 1.03 ± 0.11.

Q: And the “TCF/Wnt firefly luciferase reporter signal” value (SW480 [4])?
A: Its value is 0.997 ± 0.16.

Q: For `COC(C)(C)CCC[C@H](C)C/C=C/C(C)=C/C(=O)OC(C)C`, which cell viability (DLD1 [1]) is on record?
A: Its cell viability is 0.948 ± 0.1.

Q: What about the cell viability (HCT116) of the same compound?
A: Its cell viability is 1.02 ± 0.014.

Q: And the cell viability (SW480 [2])?
A: The cell viability was 0.972 ± 0.083.

Q: And the “TCF/Wnt firefly luciferase reporter signal” value (DLD1 [3])?
A: Its value is 0.968 ± 0.12.

Q: What about the “TCF/Wnt firefly luciferase reporter signal” value (SW480 [4]) of the same compound?
A: Its value is 0.787 ± 0.08.

Q: How did the cell viability (DLD1 [1]) turn out when `Nc1ccccc1C(=O)O` [Anthranilic acid] was run?
A: The cell viability was 0.906 ± 0.16.

Q: And the cell viability (HCT116)?
A: The cell viability was 1 ± 0.037.

Q: What about the cell viability (SW480 [2]) of the same compound?
A: Its cell viability is 0.98 ± 0.015.

Q: And the “TCF/Wnt firefly luciferase reporter signal” value (DLD1 [3])?
A: Its value is 0.89 ± 0.044.

Q: What about the “TCF/Wnt firefly luciferase reporter signal” value (SW480 [4]) of the same compound?
A: The value was 1.04 ± 0.057.

Q: Which results are given for `CN[C@@H](C)[C@@H](O)c1ccccc1`?
A: cell viability (DLD1 [1]): 0.9265 ± 0.0021; cell viability (HCT116): 1.02 ± 0.035; cell viability (SW480 [2]): 0.978 ± 0.06; TCF/Wnt firefly luciferase reporter signal (DLD1 [3]): 0.993 ± 0.067; TCF/Wnt firefly luciferase reporter signal (SW480 [4]): 1.03 ± 0.064

Q: For `N#Cc1nn(-c2c(Cl)cc(C(F)(F)F)cc2Cl)c(N)c1[S+]([O-])C(F)(F)F` (stereo not given), which cell viability (DLD1 [1]) is on record?
A: Its cell viability is 1.02 ± 0.045.

Q: What about the cell viability (HCT116) of the same compound?
A: Its cell viability is 1.04 ± 0.028.

Q: And the cell viability (SW480 [2])?
A: The cell viability was 1.005 ± 0.0071.

Q: And the “TCF/Wnt firefly luciferase reporter signal” value (DLD1 [3])?
A: Its value is 1.01 ± 0.05.

Q: And the “TCF/Wnt firefly luciferase reporter signal” value (SW480 [4])?
A: Its value is 1.015 ± 0.0071.

Q: For `COc1ccc2c(c1)[C@]13CCCC[C@@H]1[C@H](C2)N(C)CC3`, which cell viability (DLD1 [1]) is on record?
A: The cell viability was 1 ± 0.053.

Q: And the cell viability (HCT116)?
A: The cell viability was 0.992 ± 0.096.

Q: What about the cell viability (SW480 [2]) of the same compound?
A: The cell viability was 1.02 ± 0.035.

Q: And the “TCF/Wnt firefly luciferase reporter signal” value (DLD1 [3])?
A: Its value is 1.03 ± 0.14.

Q: What about the “TCF/Wnt firefly luciferase reporter signal” value (SW480 [4]) of the same compound?
A: Its value is 1 ± 0.023.

Q: With `COc1ccc([C@H]2Oc3c(I)c(OC)cc(OC)c3C[C@@H]2O)cc1OC` as the compound, how does the cell viability (DLD1 [1]) read?
A: Its cell viability is 0.912 ± 0.011.

Q: And the cell viability (HCT116)?
A: The cell viability was 0.89 ± 0.0071.

Q: What about the cell viability (SW480 [2]) of the same compound?
A: The cell viability was 1 ± 0.042.

Q: And the “TCF/Wnt firefly luciferase reporter signal” value (DLD1 [3])?
A: The value was 0.959 ± 0.2.

Q: What about the “TCF/Wnt firefly luciferase reporter signal” value (SW480 [4]) of the same compound?
A: Its value is 1.07 ± 0.23.

Q: With `CCCN1C[C@H](CSC)C[C@@H]2c3cccc4[nH]cc(c34)C[C@H]21` as the compound, how does the cell viability (DLD1 [1]) read?
A: The cell viability was 0.934 ± 0.0057.

Q: What about the cell viability (HCT116) of the same compound?
A: The cell viability was 0.986 ± 0.049.

Q: What about the cell viability (SW480 [2]) of the same compound?
A: Its cell viability is 0.863 ± 0.086.

Q: What about the “TCF/Wnt firefly luciferase reporter signal” value (DLD1 [3]) of the same compound?
A: Its value is 1.

Q: And the “TCF/Wnt firefly luciferase reporter signal” value (SW480 [4])?
A: The value was 1.015 ± 0.0071.

Q: How did the cell viability (DLD1 [1]) turn out when `CN(C)C(=O)Oc1cccc([N+](C)(C)C)c1` was run?
A: Its cell viability is 1.06 ± 0.089.

Q: And the cell viability (HCT116)?
A: Its cell viability is 0.979 ± 0.017.

Q: What about the cell viability (SW480 [2]) of the same compound?
A: Its cell viability is 1.01 ± 0.017.

Q: And the “TCF/Wnt firefly luciferase reporter signal” value (DLD1 [3])?
A: The value was 1.03 ± 0.15.

Q: And the “TCF/Wnt firefly luciferase reporter signal” value (SW480 [4])?
A: The value was 1.09 ± 0.021.
